Bioassay records (PubChem)
Lassa entry inh – blocks Lassa virus binding to or entry into cells; Potency, µM (titrated, usually from 37.9 µM), actives largely listed as inhibitors; Lassa virus pseudotype entry inhibition, cell reporter; hit rate 1.2% among 300,000; AID 540256; calls by dose curve; tested in HEK293 cells; also: nearly all actives have a fitted effect of over 50% in size
HCMV antiviral – human cytomegalovirus inhibition | HFF cells, HCMV-luciferase reporter, 72 h; stronger effect = lower value | activity change, negative = inhibition, % at 57.5 µM | hit rate 4.5% among 410,000 | AID 1259415; in the data active = activity change below about -60%; inconclusive = no clear call, values can overlap the other calls; inactive = above about -39%
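Luciferase read-out from HCMV-luciferase-infected HFFs (MOI 1 PFU/cell) 72 h post infection at 37C; compounds added after 16 h cell attachment; activity normalized between buffer-only basal and Salinomycin (10uM) inhibitor controls.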
HCV inhibitor – inhibitors of hepatitis C virus infection. Potency, µM (highest dose often 41.8 µM), most hits filed as inhibitors. AID 651820. Huh7.5.1 HCVcc-Cre infection, luciferase reporter, 44 h. hit rate 3.4% among 340,000
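Whole-lifecycle infectious HCVcc-Cre system; cells 1,000/well, compound then virus (~0.5 moi) added 4 h after plating, 44 h culture. Luciferase read 15 sec following 15 min substrate incubation, room temp.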
MARV entry inh – inhibitors of Marburg virus binding or cell entry; Marburg virus pseudotyped entry inhibition, cell reporter; Potency, µM (titrated, usually from 37.8 µM), actives largely listed as inhibitors; hit rate 1.8% among 300,000; AID 540276; calls by dose curve; tested in HEK293 cells
Pf growth 96h – P. falciparum growth inhibition at 96 hours | AID 504834 | Potency, µM (titrated, usually from 28.7 µM), most hits filed as inhibitors | hit rate 6.9% among 320,000 | P. falciparum luciferase reporter growth, 96 h
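Compounds incubated with erythrocytes infected by luciferase-expressing P. falciparum (2% hematocrit, 0.05% parasitemia final) for 96 hours, 37 C in 5% CO2. Growth inhibition scored as decreased luciferase luminescence.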
Pf growth 48h – P. falciparum growth inhibition at 48 hours (one generation); P. falciparum luciferase growth in erythrocytes, 48 h; Potency, µM (top dose mostly 28.7 µM), actives largely listed as inhibitors; hit rate 5.9% among 310,000
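First compound was added to culture medium, then infected red cells at 0.1% parasitemia and 2% hematocrit (final). After incubation at 37 C under 5% CO2, luciferase detection reagent was dispensed and light output recorded.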
A number is an active result; i = inactive; ? = inconclusive; nt = no result given; ! = not confirmed by another sample; [ ] = another dose, or the depositor's remark. Most compounds without a hit are left out; they make up all but 14% or so of the library. Unless noted, calls follow the shape of the dose curve; as a rule, active = well fitted inhibition curve with a large enough effect; inconclusive = small, poorly fitted or top-dose-only effect, or another doubt; inactive = no such curve, though single readings can be large or run the other way.

SMILES | Lassa entry inh | HCMV antiviral | HCV inhibitor | MARV entry inh | Pf growth 96h | Pf growth 48h
COc1ccc(N2C(=O)CSC2c2ccc([N+](=O)[O-])cc2)cc1 (stereo not drawn) | i | i | i | ? | 5.2µM | nt
COc1ccc(C2C(C(N)=O)=C(C)Nc3nc(SCc4ccccc4Cl)nn32)cc1OC (stereo not drawn) | i | i | nt | i | nt | nt
COc1ccc(C2C(C(=O)Nc3cccc(OC)c3)c3ccccc3C(=O)N2C)cc1 (stereo not drawn) | i | i | i | ? | i | ?
COc1ccc(CNc2ncnc3c2nc2n3CCCC2)cc1 | ? | i | nt | nt | nt | nt
CCOC(=O)c1ccc(NC(=O)c2nc[nH]c2C(=O)N2CCN(C(=O)OC(C)(C)C)CC2)cc1 | nt | ? | nt | nt | ? | 13µM
Cc1ccc(-c2noc(CCC(=O)NCCCN3CCN(c4cccc(Cl)c4)CC3)n2)cc1 | ? | i | 11µM | ? | i | 9.3µM
COc1ccc(NC(=O)CSc2nc(-c3cccs3)cc(C(F)(F)F)n2)c(OC)c1 | i | i | nt | i | nt | nt
CN(C)S(=O)(=O)c1cccc(NC(=O)c2ccc(NS(=O)(=O)c3cccs3)cc2)c1 | i | i | i | i | nt | nt
O=C(Nc1ccc(Cl)cc1)N1CCN(c2ccc3nnc(-c4ccc(F)cc4)n3n2)CC1 | ? | -63.1! | ? | ? | ? | 9.28µM
COCCNC(C(=O)Nc1ccc([N+](=O)[O-])cc1Br)c1ccccc1 (stereo not drawn) | i | -82 | i | i | i | i
N#CC1(c2ccc(NC(=O)c3ccccc3)cc2)CCCC1 | nt | nt | nt | nt | i | i
CC1CCCN(S(=O)(=O)c2ccc(C(=O)Nc3ccccc3-c3nc4ccccc4[nH]3)cc2)C1 (stereo not drawn) | i | i | ? | ? | ? | 1.5µM
CN(C)c1cccc(CNC(=O)c2ccc3sc([C@@H]4O[C@H](CO)[C@H](O)[C@H](O)[C@H]4O)nc3c2)c1 | nt | i | nt | nt | nt | nt
CCOC(=O)c1ccc(NC(=O)COc2ccccc2CNCCc2ccccc2)cc1 | nt | -65 | ? | nt | ? | ?
O=C(Nc1ccccc1)C1=C[C@H](c2ccccc2)C[C@H](OCc2ccc(CO)cc2)O1 | nt | i | i[8.37 µM] | nt | ? | ?
O=C(NC1CCCCC1)C(c1ccccc1)n1c(=O)c(-c2ccco2)nc2ccccc21 (stereo not drawn) | nt | i | nt | nt | nt | nt
CC(=O)c1cn(CCCOc2ccccc2)c2ccccc12 | nt | i | 7.08µM | nt | i | ?
Cc1cccc(-n2ncc3c2CCCC3NC(=O)CCc2cccnc2)c1C (stereo not drawn) | nt | -63 | ? | nt | i | i
COc1ccccc1OCC(=O)OCC(=O)Nc1ncc(Cl)cc1Cl | i | i | i | i | i | i
CCOc1ccccc1CNC(=O)CSc1n[nH]c(-c2ccccc2Cl)n1 | i | i | nt | nt | nt | nt
Cn1cccc1CNC1CCCCC1 | i | i | i | i | nt | i
CCc1cc(=O)oc2cc(C)cc(OC(C)C(=O)NCC(O)c3ccccc3)c12 (stereo not drawn) | nt | i | i | nt | ? | ?
COC(=O)c1cc2ccccc2c(-c2c(OC)c(C(=O)OC)cc3ccccc23)c1OC | ? | ? | 10µM | 6.51µM | 11.7µM | ?
COc1ccc(-c2cc(=O)oc3c(C)c(OC(C)C(C)=O)ccc23)cc1 (stereo not drawn) | nt | i | ? | nt | i | i
CNC(=O)c1ccsc1NC(=O)c1sc2ccccc2c1Cl | i | i | 11µM | ? | i | i
SMILES | Lassa entry inh | HCMV antiviral | HCV inhibitor | MARV entry inh | Pf growth 96h | Pf growth 48h
Cc1nn(Cc2ccccc2Cl)c(C)c1NC(=O)CCCn1nc([N+](=O)[O-])c(Cl)c1C | ? | i | i | i | 4.7µM | i
NC(=O)c1ccc(N=Nc2c(O)c3ccccc3[nH]c2=O)cc1 | nt | nt | nt | nt | 1.47µM | 2.62µM
CCOC(=O)C(=O)Nc1c(C(=O)Nc2cccc(F)c2)oc2ccccc12 | i | i | nt | i | nt | nt
COC(=O)CCn1[nH]c(=O)c2ccccc2c1=O | i | i | i | ? | 9.3µM | i
O=C(C[C@@H]1C/C=C/CC[C@@H](Cc2ccc(F)cc2)C(=O)OC[C@H](Cc2ccccc2)NC1=O)N[C@H](CO)Cc1ccccc1 | nt | i | i | nt | nt | nt
CCCC(C(=O)NCc1ccco1)N(C(=O)CNS(=O)(=O)c1ccccc1)c1ccccc1OC (stereo not drawn) | ? | i | i | ? | ? | 10µM
Cc1ccccc1OC1C(=O)N(Cc2ccc3c(c2)OCO3)C1c1sccc1C (stereo not drawn) | ? | -71 | ? | ? | 13µM | ?
COCCn1c(SC(C)C(=O)NCC2CCCO2)nc2sc3c(c2c1=O)CCC3 (stereo not drawn) | i | i | i[8.37 µM] | i | 8.3µM | ?
COc1ccc(-c2cc(C(F)(F)F)nc(N3CCCCCC3)n2)cc1 | i | ? | ? | i | i | i
CC1CCN(S(=O)(=O)c2ccc(N3CCCCS3(=O)=O)cc2)CC1 | i | i | nt | nt | nt | nt
CC1=C(C(=O)N(C(C)C)C(C)C)CC(CC(=O)NC2CCCCC2)C(=O)N1Cc1ccc(C(C)(C)C)cc1 (stereo not drawn) | nt | -88 | nt | nt | nt | nt
Cc1cccc(CCNC(=O)c2cc(S(=O)(=O)N3CCCC3)cn2C)c1 | nt | i | 8.91µM | nt | i | i
COc1cccc(NC(=O)/C(C#N)=C\c2cn(Cc3ccc(Cl)cc3)c3ccccc23)c1 | i | i | nt | nt | nt | nt
N#C/C(=N\Nc1ccc([N+](=O)[O-])cc1)C(N)=S | ? | -95 | 10µM | ? | ? | i
O=C(Nc1ccccc1)Nc1ccc(Cl)c(S(=O)(=O)N2CCOCC2)c1 | i | -62 | ? | ? | ? | 9.3µM
CC(=O)N1c2ccc(S(=O)(=O)N3CCN(c4cccc(Cl)c4)CC3)cc2CC1C (stereo not drawn) | i | i | nt | i | nt | nt
Cc1cccc(NC(=O)c2cc(-c3ccc4c(c3)OCCO4)on2)c1 | i | i | nt | ? | nt | nt
C[C@H](CO)N1C[C@H](C)[C@H](CN(C)C(=O)c2ccc3ccn(C)c3c2)OCc2cnnn2CCCC1=O | nt | i | nt | nt | nt | nt
CN(C(=O)CSc1nc(-c2ccc(C(C)(C)C)cc2)c(C#N)c(=O)[nH]1)C1CCCCC1 | nt | i | i | nt | i | i
Cc1csc2nc(-c3cccc(NC(=O)c4c(F)cccc4F)c3)cn12 | i | i | nt | nt | nt | nt
CCCCCN1C2=NCCN2c2ccccc21 | i | i | i | i | 8.3µM | ?
Cc1ccc(CCN2CC(C(=O)NC(C)C)CC2=O)cc1 (stereo not drawn) | i | -61.1 | i | i | i | i[0.00184 µM]
